{
  "source": "PubChem BioAssay (NCATS)",
  "data": [
    {"experiment": "qHTS profiling of the MIPE4 collection as inhibitors of Plasmodium falciparum (DD2) proliferation (Rep 2) (AID 743346)", "details": "P. falciparum Dd2 in erythrocytes, SYBR Green DNA, 72 h; at 28.5 µM unless noted", "how_it_was_run": "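Erythrocytes infected with P. falciparum (0.3% parasitemia, 2.5% hematocrit) incubated with compounds 72 h at 37 C, 5% CO2. Lysis with saponin/Triton buffer containing SYBR Green I, overnight at room temperature in the dark; DNA fluorescence (485/535 nm) normalised to 0.29 uM artemisinin and DMSO.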", "units": {"parasite growth, % of control (lower = inhibition)": "%"}, "values": [
      {"molecule": "C=C1C(=O)OC2C=C(C)CCC=C(C)CCC12", "note": "(configuration not stated)", "parasite growth, % of control (lower = inhibition)": 108},
      {"molecule": "NC(=O)c1cnc(-c2ccc(C3(N)CCC3)cc2)c(-c2ccccc2)c1", "parasite growth, % of control (lower = inhibition)": 30},
      {"molecule": "CC(=O)OC1C(C)OC(Oc2c(-c3ccc(O)cc3)oc3cc(O)cc(O)c3c2=O)C(O)C1OC(C)=O", "note": "(configuration not stated)", "parasite growth, % of control (lower = inhibition)": 32.5},
      {"molecule": "NC(=O)c1cccc2[nH]c(-c3ccc([C@H]4CCCN4)cc3F)nc12", "parasite growth, % of control (lower = inhibition)": 8.83},
      {"molecule": "CC1(C)CCC(CN2CCN(c3ccc(C(=O)NS(=O)(=O)c4ccc(NCC5CCOCC5)c([N+](=O)[O-])c4)c(Oc4cnc5[nH]ccc5c4)c3)CC2)=C(c2ccc(Cl)cc2)C1", "parasite growth, % of control (lower = inhibition)": 24.1},
      {"molecule": "Cc1c(O)cccc1C(=O)N[C@@H](CSc1ccccc1)[C@H](O)CN1C[C@H]2CCCC[C@@H]2C[C@@H]1C(=O)NC(C)(C)C", "parasite growth, % of control (lower = inhibition)": 37.7},
      {"molecule": "CN[C@@H](C)C(=O)N[C@H]1CN(C(=O)CC(C)C)CC[C@H]2CC[C@@H](C(=O)NC(c3ccccc3)c3ccccc3)N2C1=O", "parasite growth, % of control (lower = inhibition)": 27.9},
      {"molecule": "CC(=NNC(=S)N1CCC1)c1ccccn1", "parasite growth, % of control (lower = inhibition)": 10.5},
      {"molecule": "NC(=O)[C@@H](CCC(F)(F)F)N(Cc1ccc(-c2ncon2)cc1F)S(=O)(=O)c1ccc(Cl)cc1", "parasite growth, % of control (lower = inhibition)": 54.6},
      {"molecule": "O=c1cc(CN2CCOCC2)occ1OCCCCCSc1ccnc2cc(C(F)(F)F)ccc12", "parasite growth, % of control (lower = inhibition)": 33.6},
      {"molecule": "CC=CCC(C)C(O)C1C(=O)NC(CC)C(=O)N(C)CC(=O)N(C)C(CC(C)C)C(=O)NC(C(C)C)C(=O)N(C)C(CC(C)C)C(=O)NC(C)C(=O)NC(C)C(=O)N(C)C(CC(C)C)C(=O)N(C)C(CC(C)C)C(=O)N(C)C(C(C)C)C(=O)N1C", "note": "(configuration not stated)", "parasite growth, % of control (lower = inhibition)": 13.2},
      {"molecule": "CC(C)=CC[C@@H](O)C1=CC(=O)c2c(O)ccc(O)c2C1=O", "parasite growth, % of control (lower = inhibition)": 4.13}
    ]}
  ]
}
